From PubChem BioAssay (NCI) come the findings set out here.

Holding throughout (test): NCI-60 one-dose screen, 48 h (100 = growth as untreated, 0 = no growth, -100 = all killed)
Conditions in all cases: 10 µM unless noted

Assay [1] has as its system SR leukemia.
Assay [2] concerns RPMI-8226 leukemia.
Assay [3] relates to OVCAR-8 ovarian.
The test system of assay [4] is OVCAR-5 ovarian.
Assay [5] deals with OVCAR-4 ovarian.
For assay [6], the system named is SK-OV-3 ovarian.
Assay [7] concerns IGROV1 ovarian.
Assay [8] deals with OVCAR-3 ovarian.
Assay [9] relates to HS 578T breast.
The subject of assay [10] is NCI/ADR-RES ovarian.

About 83,000 compounds went through this panel and 20% of them were active in at least one assay; those are over-represented in the sample as a whole.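 Note: values are percent growth. 100 is the growth of untreated cells, values between 100 and 0 indicate rising inhibition; between -100 and 0 indicates cell death.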 Unmarked numbers belong to inactive results. Calls of active or inactive are those of the source. How the source made its calls: active means growth percent below 10; inactive means the rest.

On to `COc1cccc(CCNc2ncnc3c2ncn3Cc2nnc3c4ccccc4c(Cl)nn23)c1`, for which the growth is 33.5% in [1]; 48.8% in [2]; 40.3% in assay [3]; 102% in [4]; 57.5% in assay [5]; 3.23% (active) in assay [6]. Besides, the growth in assay [7] was 40%; in [8], 64%; in assay [9], 40.8%; in assay [10], 40.7%.
As to `O=C(Nc1ccccc1N1CCCC1=O)c1oc2ccc(F)cc2c1-c1cnn(-c2ccccc2)c1`, the growth in [1] was 61.6% [50 µM]; in [2], 32.3% [50 µM]; in assay [3], 20.5% [50 µM]; in assay [4], 87.8% [50 µM]; in assay [5], 57.6% [50 µM]; in [6] it was 56.5% [50 µM]. Also, the growth in assay [7] is 65.7% [50 µM]; in [8], 72.4% [50 µM]; in assay [9] it was 41.4% [50 µM]; in assay [10] it was 40.4% [50 µM].
Regarding `CCN(CC)CCCN1C(=O)c2c(c(C)c3c(oc4ccc(OC)cc43)c2C)C1=O`, the growth was 102% in [1]; 99.3% in assay [2]; 93.3% in assay [3]; 114% in assay [4]; 117% in assay [5]; 109% in assay [6]. Moreover, the growth in assay [7] is 94.6%; in [8], 108%; in assay [9], 99.2%; in assay [10] it was 95.7%.
On to `O=C(CC(=O)Nc1cccc(C(=O)O)c1)Nc1cccc(C(=O)O)c1`, for which the growth in [1] is 96%; in assay [2], 100%; in assay [3], 107%; in [4] it was 101%; in assay [5] it was 97.8%; in assay [6], 106%. The growth is 109% in assay [7], 113% in [8], 100% in assay [9] and 106% in [10].
As for `CCCCCCCCCCCCCCCCCC1=NC(C)(C)CN1CC(C)O` (stereo not given), the growth in [1] was -13.6% (active); in assay [2], 78.8%; in [3], 46.5%; in assay [4], 89.4%; in assay [5] it was 94.4%; in [6], 80.9%. The growth is 66.1% in [7], 46.6% in assay [8], 107% in [9] and 69.9% in [10].
Regarding `Cc1cccc[n+]1C1c2ccccc2-c2ccccc21`, the growth is 102% in assay [1]; 70.7% in [2]; 96.6% in [3]; 99% in assay [4]; 97.8% in assay [5]; 73.3% in assay [6]. Moreover, the growth in [7] is 92.2%; in assay [8] it was 98.5%; in assay [9], 101%; in assay [10] it was 111%.
As for `Cc1cc(Nc2ccc(C(=O)N3CCCC3)cc2)nc(NCCCNc2ccnc3cc(Cl)ccc23)n1`, the growth in assay [1] was 19.1%; in assay [2], 74.8%; in assay [3], 108%; in assay [4], 103%; in assay [5], 70%; in assay [6] it was 101%. Moreover, the growth in [7] is 76.2%; in assay [8], 90.3%; in assay [9], 92.3%; in assay [10], 99.8%.
Take `Cc1ccccc1Nc1cc(O)c2c(=O)cc(-c3ccccc3)oc2c1`: the growth in assay [1] was 7.93% (active); in assay [2] it was 29.7%; in [3], 52.5%; in [4] it was 89.2%; in assay [5], 53.1%; in [6], 59.3%. The growth in [7] is 45.3%; in assay [8], -4.27% (active); in [9] it was 44.7%; in [10], 4.9% (active).
On to `COC(=O)c1ccc(NC(=O)Nc2ccc(C(=O)OC)cc2)cc1`, for which the growth in assay [1] is 78.9%; in assay [2], 89.9%; in [3] it was 104%; in [4], 102%; in assay [5], 113%; in [6] it was 99.3%. The growth in assay [7] was 106%; in [8] it was 113%; in assay [9] it was 92.8%; in assay [10], 108%.
For `COc1ccc(Oc2nc(Nc3ccc(N4CCOCC4)cc3)ncc2NC(=O)Nc2cc(OC)cc(OC)c2)cc1`, the growth in assay [1] was 50.7%; in assay [2], 54.3%; in [3], 18.4%; in [4], 60.9%; in assay [5], 54.5%; in [6], 57.4%. Besides, the growth is 37.8% in [7], 18.3% in assay [8], 36.2% in assay [9] and 80.8% in assay [10].
Turning to `CC1(C)NCCC[C@]2(C)[C@H]3CC[C@H]4[C@H]5[C@H](C(=O)/C=C/c6cccnc6)CCC[C@]5(CO)CC[C@@]4(C)[C@]3(C)CC[C@@H]12`, the growth is -24.6% (active) in [1]; 13.1% in assay [2]; 55.5% in [3]; 74.8% in assay [4]; 75.3% in assay [5]; 108% in assay [6]. The growth was 26.6% in assay [7], 60.1% in assay [8], 74.4% in [9] and 82.4% in [10].
Regarding `O=C(N/N=C\c1cccc([N+](=O)[O-])c1)N/N=C/c1cccc([N+](=O)[O-])c1`, the growth in [1] was 109%; in assay [2] it was 97.1%; in assay [3] it was 101%; in assay [4] it was 114%; in assay [5], 105%; in assay [6], 101%. The growth in [7] was 107%; in assay [8], 112%; in assay [9], 97.9%; in [10], 106%.
